Reference: PubChem BioAssay AID1159580 (chemical genetic matrix, 2015)
Several values for one entry are separate records, joined by “and”; a condition that tells them apart may be missing. Equal entries are not always repeated. Out of some 5,500 compounds screened, about 2,000 (36%) were called active. Roughly 18% stayed inconclusive and do not appear here. Rule as the data show it: active = normalized growth mostly below about 0.91 (no sharp cut-off); inconclusive = no clear call, values can overlap the other calls; inactive = mostly above about 0.92. The list shows a part of the results.

Experiment: chemical genetic growth profiling, strain panel (AID 1159580);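 also: tested at 20 µM; growth read once vehicle control cultures reached saturation at 30 °C; 1 = growth at the plate median or of vehicle wells; lower values mean less growth of the strain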
Conditions: S. cerevisiae deletion strains, growth OD

Measured: normalized growth

C[N+](C)(C)CCOC(N)=O
inactive: locus YAL013W, strain DEP1, stronger effect = lower value 1.01 | locus YAL021C, strain ccr4, stronger effect = lower value 1.03 | locus YAL026C, strain drs2, stronger effect = lower value 1.01 | locus YAL030W, strain snc1, stronger effect = lower value 1.01 | locus YAL040C, strain CLN3, stronger effect = lower value 1.05 | locus YBL061C, strain skt5, stronger effect = lower value 1.03 | locus YBR009C, strain hhf1, stronger effect = lower value 0.997 | locus YBR021W, strain FUR4, stronger effect = lower value 1.06 | locus YBR023C, strain chs3, stronger effect = lower value 1.02 | locus YBR171W, strain sec66, stronger effect = lower value 1.02 | locus YBR229C, strain ROT2, stronger effect = lower value 1.01 | locus YBR231C, strain swc5, stronger effect = lower value 1.02 | locus YBR279W, strain paf1, stronger effect = lower value 1.01 | locus YCL011C, strain gbp2, stronger effect = lower value 1.01 | locus YCL016C, strain dcc1, stronger effect = lower value 1.03 | locus YCL029C, strain bik1, stronger effect = lower value 0.973 | locus YCL061C, strain MRC1 (second series), stronger effect = lower value 0.987 | locus YCL069W, strain vba3, stronger effect = lower value 1.03 | locus YCR088W, strain abp1, stronger effect = lower value 1.01 | locus YDL005C, strain med2, stronger effect = lower value 1.03 | locus YDL035C, strain GPR1, stronger effect = lower value 1.04 | locus YDL040C, strain nat1, stronger effect = lower value 1.02 | locus YDL074C, strain BRE1, stronger effect = lower value 0.995 | locus YDL101C, strain DUN1, stronger effect = lower value 0.986 | locus YDL185W, strain tfp1, stronger effect = lower value 0.953 | locus YDL192W, strain arf1, stronger effect = lower value 0.976 | locus YDR001C, strain nth1, stronger effect = lower value 1.02 | locus YDR069C, strain doa4, stronger effect = lower value 1.01 | locus YDR101C, strain arx1, stronger effect = lower value 1 | locus YDR137W, strain rgp1, stronger effect = lower value 1.04 | locus YDR150W, strain NUM1, stronger effect = lower value 1.01 | locus YDR159W, strain sac3, stronger effect = lower value 1.02 | locus YDR162C, strain NBP2, stronger effect = lower value 1.03 | locus YDR195W, strain ref2 1.06 | locus YDR297W, strain sur2, stronger effect = lower value 1.02 | locus YDR318W, strain mcm21, stronger effect = lower value 0.987 | locus YDR334W, strain swr1, stronger effect = lower value 1.02 | locus YDR335W, strain msn5, stronger effect = lower value 1.03 | locus YDR388W, stronger effect = lower value 0.984 | locus YDR392W, strain spt3, stronger effect = lower value 1.02 | locus YDR502C, strain sam2, stronger effect = lower value 0.99 | locus YEL003W, strain gim4, stronger effect = lower value 1.02 | locus YEL037C, strain rad23, stronger effect = lower value 1.02 | locus YEL061C, strain CIN8 (second series), stronger effect = lower value 1.01 | locus YEL061C, strain CIN8, stronger effect = lower value 1 | locus YER002W, strain NOP16, stronger effect = lower value 0.986 | locus YER015W, strain faa2, stronger effect = lower value 1.03 | locus YER016W, strain bim1, stronger effect = lower value 1.01 | locus YER110C, stronger effect = lower value 0.944 | locus YER111C, strain swi4, stronger effect = lower value 1.03 | locus YER155C, strain BEM2 (second series), stronger effect = lower value 1.03 | locus YER155C, strain BEM2, stronger effect = lower value 0.991 | locus YER167W, strain BCK2, stronger effect = lower value 1.01 | locus YFR010W, strain ubp6, stronger effect = lower value 1.02 | locus YGL078C, strain dbp3, stronger effect = lower value 0.986 | locus YGL086W, strain mad1, stronger effect = lower value 1 | locus YGL167C, strain pmr1, stronger effect = lower value 1.03 | locus YGL173C, strain kem1, stronger effect = lower value 1.02 | locus YGL227W, strain vid30, stronger effect = lower value 1.01 | locus YGL240W, strain doc1, stronger effect = lower value 1.02 | locus YGL248W, strain PDE1, stronger effect = lower value 1.01 | locus YGL253W, strain hxk2, stronger effect = lower value 1.02 | locus YGR078C, strain PAC10, stronger effect = lower value 0.992 and 0.993 | locus YGR135W, strain pre9, stronger effect = lower value 0.978 | locus YGR252W, strain gcn5, stronger effect = lower value 1.07 | locus YHR013C, strain ard1, stronger effect = lower value 1.04 | locus YHR027C, strain rpn1, stronger effect = lower value 1.01 | locus YHR030C, strain SLT2, stronger effect = lower value 1.01 and 0.989 | locus YHR079C, strain IRE1 (second series), stronger effect = lower value 0.962 | locus YHR079C, strain IRE1, stronger effect = lower value 0.998 | locus YHR094C, strain hxt1, stronger effect = lower value 0.976 | locus YHR129C, strain ARP1, stronger effect = lower value 1 | locus YHR142W, strain chs7, stronger effect = lower value 1.02 | locus YHR200W, strain rpn10, stronger effect = lower value 0.979 | locus YIL066C, strain RNR3, stronger effect = lower value 1.02 | locus YIL073C, strain SPO22, stronger effect = lower value 0.927 | locus YIL125W, strain kgd1, stronger effect = lower value 0.986 | locus YIR030C, strain dcg1, stronger effect = lower value 0.959 | locus YJL092W, strain hpr5, stronger effect = lower value 1.01 | locus YJL095W, strain BCK1 (second series), stronger effect = lower value 1.03 | locus YJL095W, strain BCK1, stronger effect = lower value 0.981 and 0.988 | locus YJL115W, strain asf1, stronger effect = lower value 1.02 | locus YJL129C, strain trk1, stronger effect = lower value 1.02 | locus YJL134W, strain LCB3, stronger effect = lower value 1 | locus YJL164C, strain tpk1, stronger effect = lower value 1.01 | locus YJL166W, strain qcr8, stronger effect = lower value 0.992 | locus YJL168C, strain set2, stronger effect = lower value 0.986 | locus YJL187C, strain SWE1 (second series), stronger effect = lower value 0.986 | locus YJL187C, strain SWE1, stronger effect = lower value 1.02 | locus YJR043C, strain POL32, stronger effect = lower value 1.05 | locus YJR066W, strain TOR1, stronger effect = lower value 0.999 | locus YJR075W, strain HOC1, stronger effect = lower value 0.989 | locus YKL009W, strain mrt4, stronger effect = lower value 0.957
